# Data reported in PubChem BioAssay AID504832 (National Center for Advancing Translational Sciences (NCATS), 2011).
# About 18,000 (5.8%) of roughly 310,000 compounds were called active. Roughly 22% stayed inconclusive and do not appear here. The full list was thinned out, with actives kept by preference. A number with no mark means an inactive call. Calls follow the shape of the dose curve; as a rule, active = well fitted inhibition curve with a large enough effect; inconclusive = small, poorly fitted or top-dose-only effect, or another doubt; inactive = no such curve, though single readings can be large or run the other way.
# Test: Primary qHTS for delayed death inhibitors of the malarial parasite plastid, 48 hour incubation
# Conditions: P. falciparum luciferase growth in erythrocytes; series mostly up to 28.7 µM; activity change, negative = inhibition: at the top concentration
# Method in brief: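 Growth was read as firefly luciferase luminescence after a 48 h, 37 C, 5% CO2 exposure of compounds to reporter-bearing P. falciparum cultures (0.1% parasitemia, 2% hematocrit final) in Albumax-supplemented RPMI 1640.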
# % is scaled to controls: 0 for no effect and ±100 for the full control effect; potency is read from the fitted curve at half-maximal effect.
SMILES,"activity change, negative = inhibition",Potency
Cn1cc[n+](C)c1COc1ccc(C=O)cc1,8.97%,
Cc1ccn(CCC(=O)N2c3ccccc3CC2C)n1 (stereo not given),-0.0677%,
COCCCNC(=S)N(CCN(C)C)Cc1cc2cc3c(cc2[nH]c1=O)OCCO3,-21.6%,
CCOC(=O)N1CCN(C(=O)COC(=O)c2cccc(S(C)(=O)=O)c2)CC1,22.3%,
O=C(CCc1ccccc1)NCc1cccnc1,1.54%,
COc1cccc(NC(=O)CN(C)C(=O)CSC(=S)N2CCCC2)c1,6.54%,
CCCc1nc2c(C)cc(-c3nc4ccccc4n3C)cc2n1Cc1ccc(-c2ccccc2C(=O)O)cc1,,3.79 µM (active)
O=C(NC(=S)Nc1ccc(Cl)cc1Cl)C1CC1,24.5%,
CC1CN(C(=O)CCC(=O)NC2CCN(Cc3ccccc3)CC2)c2ccccc2O1 (stereo not given),-6.56%,
Cc1ccc(NC(=O)CSc2nc(=O)n(CCN(C)C)c3c2CCCC3)c(C)c1,1.01%,
O=C(Cn1c(-c2ccccn2)nc2ccccc21)NCCN1CCOCC1,13.8%,
O=C(N/N=C/c1ccc(O)c2ccccc12)c1cccnc1,-3.94%,
CCN1CCCC1CNc1ncnc2c1[nH]c1ccc(F)cc12 (stereo not given),,2.33 µM (active)
S=C(NCCc1ccccc1)Nc1ccccc1,16.9%,
CCOC(=O)c1c(C)[nH]c(C)c1S(=O)(=O)NCCCc1ccco1,-0.529%,
COc1ccc(CNS(=O)(=O)c2ccc(NC(=O)N3CCCCC3)cc2)cc1,-5.79%,
COc1cccc(N2C(=O)C3CCCN3C2c2ccc(F)cc2)c1 (stereo not given),,10.4 µM (active)
COc1ccc2c(c1)c1nc3n(c(=O)c1n2CC(=O)Nc1ccccc1)CCS3,29.3%,
O=C1c2ccccc2C(=O)C1c1ccccc1F,8.55%,
Cc1cccc2cc(CN(Cc3cccs3)C(c3nnnn3C3CCCC3)C(C)C)c(=O)[nH]c12 (stereo not given),,2.62 µM (active)
CC(=O)Nc1ccc(S(=O)(=O)N2CCC(C(=O)NC3CC3)CC2)cc1,5.93%,
O=C(NCCCN1CCOCC1)c1ccc([N+](=O)[O-])cc1[N+](=O)[O-],8.63%,
Cc1cccn2c(=O)c3cc(C(=O)NCCN4CCOCC4)c(=N)n(Cc4cccnc4)c3nc12,-6.49%,
CSc1ccc(-c2c(C#N)c(N)nc3c2c(C)nn3-c2ccccc2)cc1,,1.47 µM (active)
COc1ccccc1C(=O)Nc1ccc(OCC(=O)N2CCCCC2)cc1,33.9%,
Cc1ccc(C(=O)NC2CCN(C(=O)Nc3ccccc3Cl)CC2)cc1,-7.87%,
COC(=O)C1=CO[C@@H](O[C@@H]2O[C@H](CO)[C@@H](O)[C@H](O)[C@H]2O)C2C1C[C@H](O)[C@@H]2C (stereo not given in full),30.8%,

SMILES,"activity change, negative = inhibition",Potency
O=C(Cc1ccccc1Cl)N1CCN(c2ccccn2)CC1,2.94%,
COc1cc(NS(=O)(=O)c2ccc(NC(=S)NC(=O)c3ccccc3)cc2)nc(OC)n1,13.7%,
O=C(CN1CCCCC1)Nc1ccccc1C(=O)NC1CC1,14%,
Cc1cc(NC(=O)C(C)SCC(=O)Nc2ccccc2N2CCCCC2)no1 (stereo not given),,8.28 µM (active)
Cc1ccc(N(CC(=O)Nc2cccc(N(C)S(C)(=O)=O)c2)S(C)(=O)=O)cc1,8.82%,
CS(=O)(=O)Nc1ccccc1N=C(c1ccccc1)c1ccccc1,-17.5%,
CC(=O)Nc1ccc(Nc2cc(C)nc(Nc3ccc(NC(C)=O)cc3)n2)cc1,,1.65 µM (active)
NS(=O)(=O)c1ccc2nc(NC(=O)CS(=O)(=O)c3ccc(F)cc3)sc2c1,0.278%,
O=c1ccc2cc(S(=O)(=O)NCCCc3ccccc3)ccc2[nH]1,-2.29%,
CC(C)Oc1ccc(S(=O)(=O)N2CCOCC2)cc1NC(=O)C1CSC2(C)CCC(=O)N12 (stereo not given),,9.28 µM (active)
CC(=O)c1ccc(S(=O)(=O)NCCC(=O)N2CCN(c3ccccn3)CC2)cc1,-21.6%,
CC(=O)Nc1ccc(-c2csc(NC(=O)Nc3ccccc3)n2)cc1,-5.54%,
CCOC(=O)c1cccc(NC(=O)CN2C(=O)C3CC=CCC3C2=O)c1 (stereo not given),0.828%,
Cc1ccsc1-c1cc(C(=O)O)c2c(ccc3ccccc32)n1,32%,
Cc1cccc(C)c1NC(=O)C1(N(C(=O)c2ccccn2)c2ccc(O)cc2)CCCCC1,-0.862%,
Cc1cc(C)nc(S/C=C/C(=O)c2ccccc2)n1,0%,
Cc1nn(CCCC(=O)NCc2ccccc2Cl)c(=O)c2nccn12,-1.54%,
C=CCOc1ccc(/C=C2/C(=O)ON=C2C)cc1OCC,24.4%,
CCOc1ccc(-n2c(O)c(/C=N/Nc3nc(C)cc(C)n3)c3ccccc3c2=O)cc1,,4.15 µM (active)
COc1cccc2[nH]c(C(=O)NCCc3ccccc3)cc12,108%,
CN(CC(=O)NCCc1ccc(F)cc1)CC(=O)Nc1ccc(F)c(F)c1F,-3.85%,
Cc1ccccc1OCCC(=O)OCC(=O)NCCc1ccc(S(N)(=O)=O)cc1,0%,
COc1cccc(N(CC(=O)NC2CCCC2)C(=O)Cn2nnc(-c3ccc(C)cc3)n2)c1,-15.8%,
COC(=O)CN1C(=O)[C@H]2[C@@H](/C=C/c3ccccc3)N3C(=O)CN(Cc4ccccc4)C(=O)[C@@]3(Cc3ccccc3)[C@H]2C1=O,-26.2%,
COc1ccc2nc(N3CCN(C(=O)c4ccc([N+](=O)[O-])o4)CC3)sc2c1,,1.31 µM (active)
Cc1ccc(C(=O)Nc2ccn(C)n2)cc1,4.9%,
Cc1cc(C)cc(OCc2nnc(SCC(=O)Nc3ccccc3)o2)c1,-7.32%,

SMILES,"activity change, negative = inhibition",Potency
CC1Cc2ccccc2N1S(=O)(=O)c1ccc(Cl)nc1 (stereo not given),-2.52%,
Cc1ccc(CS(=O)(=O)CCC(=O)NCc2ccc(F)cc2)cc1,21.5%,
NC(=O)C1CCN(C(=O)COc2ccc3c4c(c(=O)oc3c2)CCC4)CC1,-3.55%,
O=C(Nc1ccc(S(=O)(=O)Nc2ncccn2)cc1)C12CC3CC(CC(C3)C1)C2,5.34%,
CCc1ccccc1NC(=O)/C(=C/c1ccccc1)c1ccccc1,,5.22 µM (active)
Cc1ccc(NC(=O)c2c(NC(=O)CCC(=O)O)sc3c2CCCCC3)cc1,42.9%,
COc1ccc(-c2ccc3nnc(SCC(=O)Nc4ccc(NC(C)=O)cc4)n3n2)cc1,18.1%,
Cc1ccc(-c2noc(-c3ccccc3C(=O)NCC3CCCO3)n2)cc1 (stereo not given),55.2%,
COC(=O)c1ccc(C)c(NC(=O)C2CC(=O)N(C3CCCC(C)C3C)C2)c1 (stereo not given),-11.9%,
CCN(CC)CCNC(=O)c1ccc(NC(=O)c2c(F)cccc2Cl)cc1,-17.4%,
O=C1CC(NNc2ccccc2)C(=O)N1c1cccc(Cl)c1 (stereo not given),18.9%,
CC1(c2nnc(Cc3ccccc3)o2)CC(c2ccccc2F)=NO1 (stereo not given),5.51%,
O=C(CCl)Nc1ccc(Sc2ccc(NC(=O)CCl)cc2)cc1,,3.29 µM (active)
CCOc1ccc(CN(Cc2ccco2)C(c2cccs2)c2nnnn2C(C)(C)C)cc1 (stereo not given),,3.29 µM (active)
Cc1ccc2nc(SCC(=O)Nc3cccc4ccccc34)nc(=O)n2c1,-6.05%,
CCC(C)(NC(=O)c1ccccn1)C(=O)NC1CCCCC1 (stereo not given),19.9%,
O=C(CN1CCOCC1)Nc1c(Cl)cc(Cl)cc1Cl,19.4%,
COCCN(C(=O)CCC(=O)Nc1nccs1)C(C(=O)NCCC(C)C)c1ccc(F)cc1 (stereo not given),-3.76%,
Cn1cccc1/C=N/NC(=O)CNc1cccc2ccccc12,-2.89%,
Cn1c(CC(=O)Nc2ccc(F)cc2)nnc1SCC(=O)NC1CCCCC1,11.3%,
COc1ccc(CN(C(=O)CSc2nnc(-c3ccc(OC)c(OC)c3)o2)c2ccc(F)cc2)cc1,,9.28 µM (active)
COc1ccccc1CNC(=O)CN1CCC(n2cnc3cc(F)ccc32)CC1,,10.4 µM (active)
CN(C)CCNc1ccc(-c2n[nH]c(=O)c3ccccc23)cc1[N+](=O)[O-],18.1%,
COc1ccc(C(=O)Nc2sc(C)c(C)c2CN2CCOCC2)cc1,17.1%,
CCN(c1ccccc1)S(=O)(=O)c1ccc(OCC(=O)N2CCCC2)cc1,,9.28 µM (active)
CCN(CC)c1ccc(S(=O)(=O)N2CCOCC2)cc1NC(=O)CSc1cccc[n+]1[O-],-26.3%,
Cc1cc(Cl)c2oc(C(=O)N3CCC(O)(c4ccccc4)CC3)c(C)c2c1,-1.89%,

SMILES,"activity change, negative = inhibition",Potency
CC(C)CC(=O)Nc1nnc(S(=O)(=O)N(C)c2ccc(Cl)cc2)s1,6.02%,
CCOc1cc(/C=N/Nc2cc(C)nc3ccc(C)cc23)ccc1O,30.6%,
COc1ccccc1CN1CCN(C(=O)Cc2ccccc2)CC1,0.183%,
O=[N+]([O-])c1ccc(N(CCO)Cc2ccccc2)c([N+](=O)[O-])c1,,4.65 µM (active)
CC(=O)N[C@@H](C)C(=O)N1CCC(n2nccc2NC(=O)CCCc2ccccc2)CC1,-2.41%,
O=C(NCCc1ccc(C(F)(F)F)cc1)c1ccc2c(c1)OCO2,13%,
COc1ccc2cc(C(=O)C3CCCN(C(=O)c4sc(C)nc4C)C3)ccc2c1 (stereo not given),-15.4%,
CCn1nccc1C(=O)Nc1ccc(Cl)c(Cl)c1,28.2%,
OC(COc1cccc2ccccc12)CN1CCN(c2ccccn2)CC1 (stereo not given),8.07%,
Cc1cc(C)c2c(-c3ccc(F)cc3)c(C#N)c(=O)n(C)c2n1,-0.519%,
Cc1cc(=O)[nH]c(Nc2cccc(Br)c2)n1,24.1%,
O=C(Nc1ccc(O)cc1)c1ccc(NC(=O)c2ccco2)cc1,81.7%,
CC1(C)CC(=O)C=C(N2CCCC2)C1,-7.8%,
CC(=O)N1c2ccc(S(=O)(=O)N(C)CC(=O)N(C)Cc3ccccc3)cc2CC1C (stereo not given),-3.71%,
Cc1ccc(NC(=O)CSc2sc3c(O)cc(=O)[nH]c3c2C#N)cc1C,15.9%,
COc1ccc(C2Nc3ccccc3C(=O)N2c2ccc(F)cc2)cc1Cn1nnc2ccccc21 (stereo not given),,6.57 µM (active)
CCCCn1nc(C(=O)Nc2cccc(C(=O)NC3CC3)c2)c2ccccc2c1=O,,11.7 µM (active)
O=C(Oc1ccc(F)cc1)N1CCOCC1,1.01%,
CC1Cc2ccccc2N1C(=O)c1cc2sccc2n1Cc1ccccc1 (stereo not given),,11.7 µM (active)
CCC1=C(OC(=O)N(CC)CC)N2C(=O)OC(=NCCc3c[nH]c4ccccc34)[C@]2(C)[C@H]2C1=CC[C@H]1C(=O)N(CC)C(=O)[C@H]12,,9.28 µM (active)
COc1cccc(-n2c(=S)sc3c(=O)n(-c4ccccc4C)c(SCC(=O)O)nc32)c1,8.96%,
CCN(CC)S(=O)(=O)c1cc(C(=O)Nc2cc(S(=O)(=O)N3CCOCC3)ccc2N2CCCC2)ccc1F,,7.38 µM (active)
O=C(Nc1ccc(CN2CCOCC2)cc1)c1cc(Cl)ccc1Cl,-23.4%,
Cc1cc2c(cc1C)NC(c1ccccn1)C1=C(CC(C)(C)CC1=O)N2 (stereo not given),,10.4 µM (active)
